Consider 26 compounds from PubChem BioAssay AID1531 (NMMLSC, 2009).

In all, about 290,000 compounds went through this assay and about 3,300 (1.1%) were called active. The entries come from a sample that favours actives as a whole. Values without a mark were called inactive. Rule as the data show it: active = binding response below about 67% or above about 130%; inconclusive = no clear call, values can overlap the other calls; inactive = in between.

The test deals with Mitogen-activated protein kinase kinase kinase 2 (Homo sapiens) (UniProt Q9Y2U5). As to the kind of experiment: wildtype MEKK2 PB1-MEK5 interaction, increase or decrease – biochemical, multiplex bead flow cytometry, Alexa488-MEK5, primary screen (AID 1531). Particulars: Alexa488-MEK5 binding to MEKK2 WT, at 10 µM, actives lie on both sides. In general terms: In flow cytometry, cells or beads pass a laser one at a time.
Turning to `Cc1ccc(NC(=O)C/C(N)=N/O)cc1Cl`, the binding response (% of control) was 100%.
On to `COc1ccc(Nc2ncnc3sc(C)cc23)cc1`, for which the binding response (% of control) is 105%.
For `COC(=O)c1c(NC(=O)COc2ccc(Cl)cc2Cl)sc2c1CC(C)(C)NC2(C)C`, the binding response (% of control) was 147% (active).
For the compound `O=C(NC1CCN(Cc2ccccc2)CC1)c1ccccc1F`, the binding response (% of control) was 101%.
In the case of `CC1=NN(Cc2ccccc2)C(=O)/C1=C/c1ccc(N(C)C)cc1` it was 109%; in that of `C/C=C/C(=O)OCc1csc(CC(=O)Nc2ccccc2C)n1`, 94%.
With `Cc1ccc(S(=O)(=O)N2CCN(C(=O)CSc3cc(C)ccc3C)CC2)c(C)c1` the figure was 104%.
Turning to `COc1ccc(-c2ccc(CNCCCN3CCOCC3)o2)cc1Cl`, the binding response (% of control) was 106%.
As to `CN(C)CCCN(C(=O)COc1ccccc1)c1nc2c(Cl)cccc2s1`, the binding response (% of control) was 338% (active).
On to `CN1CCN(Cc2nc3cc(NC(=O)COc4ccc([N+](=O)[O-])cc4)ccc3n2C)CC1`, for which the binding response (% of control) is 109%.
As to `CN=C1SC(C(=O)O)CC(=O)N1C` (stereo unspecified), the binding response (% of control) was 3% (active).
Turning to `O=C(NC1CCN(Cc2ccccc2)CC1)c1ccc(Oc2cc(Cl)cc(Cl)c2)o1`, the binding response (% of control) is 142% (active).
With `C=CCC1(C(=O)N(C)Cc2ccccc2)CCN(C(=O)OC(C)(C)C)CC1` the figure was 94%; with `O=C(NCCNc1ccccc1[N+](=O)[O-])c1ccccc1F`, 105%; with `Cc1ccc(-n2ncc(C(=O)NC3CC3)c2C2CCN(C(=O)OC(C)(C)C)CC2)c(C)c1`, 96%.
Take `Clc1ccc2nc(-c3ccccc3)nc(C(Cl)Cl)c2c1`: the binding response (% of control) is 90%.
On to `O=C(C1CCC(=O)N(C2CC2)C1)N1CCN(c2ccc(Cl)cc2)CC1` (stereo unspecified), for which the binding response (% of control) was 104%.
For the compound `O=C1Nc2cc(C(=O)N3CCN(c4ccc(F)cc4)CC3)ccc2NC1CSCc1cccc(F)c1` (stereo unspecified), the binding response (% of control) was 87%.
For the compound `Cc1cc(C(=O)NC2CCN(Cc3ccccc3)CC2)n[nH]1`, the binding response (% of control) was 98%.
Consider `CC1CCCN(c2ccc(C(=O)NCCc3ccccc3)cn2)C1` (stereo unspecified), for which the binding response (% of control) is 97%.
`Cc1ccc(NC(=O)CN(C)CC(=O)Nc2cccc(F)c2)cc1[N+](=O)[O-]`: the binding response (% of control) was 97%.
In the case of `CCCc1nn(C)c2c(=O)[nH]c(-c3cc(S(N)(=O)=O)ccc3OCC)nc12` it was 105%; in that of `C#CC(C)(C)NC(=O)CSc1nc2c(c(=O)n(C)c(=O)n2C)n1CCCC`, 106%.
Regarding `O=C(Nc1nnc(C2CC2)s1)c1cc(Cl)sc1Cl`, the binding response (% of control) is 102%.
Turning to `COCCCN1C(=O)c2ccc(C(=O)OCC(=O)NCc3ccccc3OC)cc2C1=O`, the binding response (% of control) was 101%.
In the case of `CN1CCN(/N=C/c2ccc(C#N)cc2)CC1` it was 166% (active).
